# What was measured:
# Test in all cases: DAPPL (digital affinity profiling via proximity ligation, sequencing); 10 mM Tris-HCl pH 7.5, 50 mM NaCl, 1 mM DTT, 4% glycerol, room temperature, 30 min; GST-TFs on glutathione beads, 16-mer random dsDNA library, 0.1% formaldehyde crosslink after washing; high values mean tight binding
# FLI1 = biological target: T1, FLI1 (Homo sapiens, UniProt Q01543 1-452); conditions: protein: recombinant; tags: N-terminal GST; dsDNA, one strand shown
# T1 sequence: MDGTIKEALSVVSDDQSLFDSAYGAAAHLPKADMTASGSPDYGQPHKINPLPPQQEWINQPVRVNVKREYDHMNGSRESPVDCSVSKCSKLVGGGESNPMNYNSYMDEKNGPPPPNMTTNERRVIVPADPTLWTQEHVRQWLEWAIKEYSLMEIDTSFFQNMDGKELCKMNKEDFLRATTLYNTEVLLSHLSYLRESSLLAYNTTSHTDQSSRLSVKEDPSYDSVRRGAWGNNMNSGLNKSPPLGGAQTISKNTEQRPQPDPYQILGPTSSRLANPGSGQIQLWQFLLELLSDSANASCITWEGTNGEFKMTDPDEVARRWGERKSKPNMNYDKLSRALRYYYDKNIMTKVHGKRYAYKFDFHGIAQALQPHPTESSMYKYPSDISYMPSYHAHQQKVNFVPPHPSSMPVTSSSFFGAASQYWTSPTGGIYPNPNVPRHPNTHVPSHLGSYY
# Summary of the method: (§1)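 A tag-only sample was pooled with DNA-barcoded human transcription factors that had been expressed in yeast as GST fusions and captured on glutathione beads. The pools were incubated for 30 min at room temperature with 200 nmole of a random double-stranded 16-mer DNA library in Tris/NaCl/DTT/glycerol buffer, then washed, crosslinked with 0.1% formaldehyde, proximity-ligated (BsaI/T4 ligase, 1 h, 37 °C), PCR-amplified and sequenced on an Illumina NextSeq500. Binding signal is each hexamer's read frequency for a factor divided by its frequency for the tag-only sample.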
# ELK1 = biological target: T2, ELK1 (Homo sapiens, UniProt P19419 1-428); conditions: protein: recombinant; tags: N-terminal GST; dsDNA, one strand shown
# T2 sequence: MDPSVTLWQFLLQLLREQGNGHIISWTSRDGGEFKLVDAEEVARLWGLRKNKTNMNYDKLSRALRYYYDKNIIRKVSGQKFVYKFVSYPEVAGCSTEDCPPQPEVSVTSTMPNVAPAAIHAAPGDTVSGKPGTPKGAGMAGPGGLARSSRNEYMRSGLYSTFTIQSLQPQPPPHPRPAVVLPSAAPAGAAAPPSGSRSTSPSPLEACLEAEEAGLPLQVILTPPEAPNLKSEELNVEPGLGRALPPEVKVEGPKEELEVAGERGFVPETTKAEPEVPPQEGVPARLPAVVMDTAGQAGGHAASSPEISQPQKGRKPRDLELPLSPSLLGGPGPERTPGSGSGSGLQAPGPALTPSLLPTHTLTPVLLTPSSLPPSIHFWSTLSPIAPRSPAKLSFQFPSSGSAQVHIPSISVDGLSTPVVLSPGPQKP
# Summary of the method: as §1
# GABPA = biological target: T3, GABPA (Homo sapiens, UniProt Q06546 1-454); conditions: protein: recombinant; tags: N-terminal GST; dsDNA, one strand shown
# T3 sequence: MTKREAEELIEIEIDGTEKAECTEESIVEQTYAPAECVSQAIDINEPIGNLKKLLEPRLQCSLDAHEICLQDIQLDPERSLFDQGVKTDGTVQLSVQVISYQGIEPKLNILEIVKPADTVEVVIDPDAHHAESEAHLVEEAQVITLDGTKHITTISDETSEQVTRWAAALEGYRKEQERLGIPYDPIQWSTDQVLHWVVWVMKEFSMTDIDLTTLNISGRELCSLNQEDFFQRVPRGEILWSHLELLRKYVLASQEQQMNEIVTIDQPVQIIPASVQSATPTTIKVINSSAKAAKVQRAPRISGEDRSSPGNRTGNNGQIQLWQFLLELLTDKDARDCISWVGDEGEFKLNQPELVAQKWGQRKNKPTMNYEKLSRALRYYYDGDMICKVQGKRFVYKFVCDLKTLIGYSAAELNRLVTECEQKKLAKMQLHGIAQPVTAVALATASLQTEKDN
# Summary of the method: as §1
# ERG = biological target: T4, ERG (Homo sapiens, UniProt P11308 1-479); conditions: protein: recombinant; tags: N-terminal GST; dsDNA, one strand shown
# T4 sequence: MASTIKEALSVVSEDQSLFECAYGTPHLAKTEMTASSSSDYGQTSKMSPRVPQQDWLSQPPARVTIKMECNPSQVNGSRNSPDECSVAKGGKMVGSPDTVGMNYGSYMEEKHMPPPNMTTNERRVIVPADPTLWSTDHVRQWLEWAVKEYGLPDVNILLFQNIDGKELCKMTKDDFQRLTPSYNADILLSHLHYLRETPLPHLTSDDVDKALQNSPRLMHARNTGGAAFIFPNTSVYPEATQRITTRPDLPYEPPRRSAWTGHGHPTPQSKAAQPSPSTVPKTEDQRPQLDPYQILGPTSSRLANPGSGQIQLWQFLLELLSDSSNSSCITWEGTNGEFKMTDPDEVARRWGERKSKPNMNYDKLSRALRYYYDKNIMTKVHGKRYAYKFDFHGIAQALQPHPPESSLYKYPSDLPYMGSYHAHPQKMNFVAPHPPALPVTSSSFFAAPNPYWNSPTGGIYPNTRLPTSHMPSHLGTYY
# Summary of the method: as §1
# ELF1 = ELF1 (Homo sapiens, UniProt P32519 1-619); conditions: protein: recombinant; tags: N-terminal GST; dsDNA, one strand shown
# Summary of the method: as §1
# SPI1 = SPI1 (Homo sapiens, UniProt P17947 1-270); conditions: protein: recombinant; tags: N-terminal GST; dsDNA, one strand shown
# Summary of the method: as §1
# SPIB = SPIB (Homo sapiens, UniProt Q01892 1-262); conditions: protein: recombinant; tags: N-terminal GST; dsDNA, one strand shown
# Summary of the method: as §1
# ELK3 = biological target: T5, ELK3 (Homo sapiens, UniProt P41970 1-407); conditions: protein: recombinant; tags: N-terminal GST; dsDNA, one strand shown
# T5 sequence: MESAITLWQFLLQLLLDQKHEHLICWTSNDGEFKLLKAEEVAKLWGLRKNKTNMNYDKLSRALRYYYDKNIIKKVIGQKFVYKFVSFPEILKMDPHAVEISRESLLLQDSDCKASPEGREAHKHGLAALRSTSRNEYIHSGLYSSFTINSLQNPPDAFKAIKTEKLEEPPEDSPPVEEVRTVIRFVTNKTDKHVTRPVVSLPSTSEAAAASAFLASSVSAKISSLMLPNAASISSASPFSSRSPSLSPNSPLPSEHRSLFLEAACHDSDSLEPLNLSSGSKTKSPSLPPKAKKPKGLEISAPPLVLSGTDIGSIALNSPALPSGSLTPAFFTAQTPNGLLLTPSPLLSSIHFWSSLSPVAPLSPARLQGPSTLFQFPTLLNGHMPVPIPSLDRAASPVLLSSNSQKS
# Summary of the method: as §1
# FEV = biological target: T6, FEV (Homo sapiens, UniProt Q99581 1-238); conditions: protein: recombinant; tags: N-terminal GST; dsDNA, one strand shown
# T6 sequence: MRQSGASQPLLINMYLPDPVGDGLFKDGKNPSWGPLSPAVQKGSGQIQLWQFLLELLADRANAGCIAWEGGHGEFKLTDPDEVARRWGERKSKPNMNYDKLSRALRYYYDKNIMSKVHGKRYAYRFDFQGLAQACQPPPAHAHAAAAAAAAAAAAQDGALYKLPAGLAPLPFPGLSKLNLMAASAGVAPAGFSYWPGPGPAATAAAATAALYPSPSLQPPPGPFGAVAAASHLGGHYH
# Summary of the method: as §1
# ETV5 = ETV5 (Homo sapiens, UniProt P41161 1-510); conditions: protein: recombinant; tags: N-terminal GST; dsDNA, one strand shown
# Summary of the method: as §1
# HSF1 = HSF1 (Homo sapiens, UniProt Q00613 1-529); conditions: protein: recombinant; tags: N-terminal GST; chain copies: 3; dsDNA, one strand shown
# Summary of the method: as §1
# SPIC = biological target: T7, SPIC (Homo sapiens, UniProt Q8N5J4 1-248); conditions: protein: recombinant; tags: N-terminal GST; dsDNA, one strand shown
# T7 sequence: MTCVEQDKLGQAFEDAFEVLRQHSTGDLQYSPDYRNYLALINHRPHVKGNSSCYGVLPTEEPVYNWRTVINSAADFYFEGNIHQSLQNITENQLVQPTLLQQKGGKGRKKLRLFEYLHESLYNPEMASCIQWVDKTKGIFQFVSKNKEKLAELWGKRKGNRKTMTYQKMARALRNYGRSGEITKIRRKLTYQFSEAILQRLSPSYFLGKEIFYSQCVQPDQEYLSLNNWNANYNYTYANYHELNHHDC
# Summary of the method: as §1
# ELF4 = ELF4 (Homo sapiens, UniProt Q99607 1-663); conditions: protein: recombinant; tags: N-terminal GST; dsDNA, one strand shown
# Summary of the method: as §1
# ELK4 = biological target: T8, ELK4 (Homo sapiens, UniProt P28324-2 1-405); conditions: protein: recombinant; tags: N-terminal GST; dsDNA, one strand shown
# T8 sequence: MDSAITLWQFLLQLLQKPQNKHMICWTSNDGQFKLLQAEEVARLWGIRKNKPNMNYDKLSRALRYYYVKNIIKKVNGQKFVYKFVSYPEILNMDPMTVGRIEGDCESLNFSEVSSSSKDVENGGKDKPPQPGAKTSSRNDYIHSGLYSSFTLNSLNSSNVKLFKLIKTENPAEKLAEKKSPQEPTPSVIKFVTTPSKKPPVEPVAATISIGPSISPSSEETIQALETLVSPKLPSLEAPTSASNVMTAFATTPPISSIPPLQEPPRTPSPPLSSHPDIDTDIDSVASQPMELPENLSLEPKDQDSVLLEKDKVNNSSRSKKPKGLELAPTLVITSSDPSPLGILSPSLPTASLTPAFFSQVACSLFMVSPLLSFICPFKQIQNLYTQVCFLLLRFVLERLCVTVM
# Summary of the method: as §1
# ETV2 = biological target: T9, ETV2 (Homo sapiens, UniProt O00321 1-342); conditions: protein: recombinant; tags: N-terminal GST; dsDNA, one strand shown
# T9 sequence: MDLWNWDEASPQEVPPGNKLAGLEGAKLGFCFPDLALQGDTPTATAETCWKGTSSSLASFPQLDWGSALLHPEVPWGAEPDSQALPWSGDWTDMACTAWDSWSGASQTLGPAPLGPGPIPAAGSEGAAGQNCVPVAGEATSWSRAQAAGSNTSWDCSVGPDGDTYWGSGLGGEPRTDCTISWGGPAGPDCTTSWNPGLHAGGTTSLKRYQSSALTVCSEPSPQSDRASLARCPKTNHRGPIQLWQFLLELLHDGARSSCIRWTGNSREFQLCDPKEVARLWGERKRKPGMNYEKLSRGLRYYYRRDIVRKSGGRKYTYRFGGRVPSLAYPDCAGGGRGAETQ
# Summary of the method: as §1
# ELF3 = biological target: T10, ELF3 (Homo sapiens, UniProt P78545 1-371); conditions: protein: recombinant; tags: N-terminal GST; dsDNA, one strand shown
# T10 sequence: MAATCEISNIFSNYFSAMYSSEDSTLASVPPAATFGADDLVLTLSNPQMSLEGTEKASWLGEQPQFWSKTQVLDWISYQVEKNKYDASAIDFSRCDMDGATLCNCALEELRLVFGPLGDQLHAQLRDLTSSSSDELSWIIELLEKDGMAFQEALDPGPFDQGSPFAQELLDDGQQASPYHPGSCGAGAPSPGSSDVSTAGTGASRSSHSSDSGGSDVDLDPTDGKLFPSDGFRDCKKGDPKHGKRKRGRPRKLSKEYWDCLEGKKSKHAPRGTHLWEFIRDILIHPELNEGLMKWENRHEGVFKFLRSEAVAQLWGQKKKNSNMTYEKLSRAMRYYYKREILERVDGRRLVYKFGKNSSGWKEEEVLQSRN
# Summary of the method: as §1
# CRX = CRX (Homo sapiens, UniProt O43186 1-299); conditions: protein: recombinant; tags: N-terminal GST; dsDNA, one strand shown
# Summary of the method: as §1
# ETV1 = ETV1 (Homo sapiens, UniProt P50549 1-477); conditions: protein: recombinant; tags: N-terminal GST; dsDNA, one strand shown
# Summary of the method: as §1
# Chain of CRX (O43186 whole entry): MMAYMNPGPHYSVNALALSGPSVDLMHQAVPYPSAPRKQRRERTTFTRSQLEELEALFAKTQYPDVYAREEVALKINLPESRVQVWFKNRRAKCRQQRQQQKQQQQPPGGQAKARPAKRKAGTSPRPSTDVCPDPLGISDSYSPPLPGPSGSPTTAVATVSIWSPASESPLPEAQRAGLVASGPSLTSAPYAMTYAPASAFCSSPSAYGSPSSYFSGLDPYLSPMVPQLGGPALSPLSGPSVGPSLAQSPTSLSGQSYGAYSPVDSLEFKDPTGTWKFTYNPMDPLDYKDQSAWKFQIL
# Chain of ETV5 (P41161 whole entry): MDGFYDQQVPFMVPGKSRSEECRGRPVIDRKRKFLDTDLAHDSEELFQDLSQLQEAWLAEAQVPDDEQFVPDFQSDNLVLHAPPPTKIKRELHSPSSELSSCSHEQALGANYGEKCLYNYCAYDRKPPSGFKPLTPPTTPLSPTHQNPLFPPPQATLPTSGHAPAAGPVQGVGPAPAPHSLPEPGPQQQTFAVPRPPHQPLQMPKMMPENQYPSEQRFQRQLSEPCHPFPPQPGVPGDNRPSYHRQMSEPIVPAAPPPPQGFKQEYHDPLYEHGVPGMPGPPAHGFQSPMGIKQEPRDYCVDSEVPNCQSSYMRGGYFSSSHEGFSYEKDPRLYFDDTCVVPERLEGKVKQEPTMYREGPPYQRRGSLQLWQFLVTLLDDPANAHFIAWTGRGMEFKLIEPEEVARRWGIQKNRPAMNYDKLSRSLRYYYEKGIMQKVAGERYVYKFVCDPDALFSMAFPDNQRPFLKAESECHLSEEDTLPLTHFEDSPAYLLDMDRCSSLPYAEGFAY
# Chain of ELF4 (Q99607 whole entry): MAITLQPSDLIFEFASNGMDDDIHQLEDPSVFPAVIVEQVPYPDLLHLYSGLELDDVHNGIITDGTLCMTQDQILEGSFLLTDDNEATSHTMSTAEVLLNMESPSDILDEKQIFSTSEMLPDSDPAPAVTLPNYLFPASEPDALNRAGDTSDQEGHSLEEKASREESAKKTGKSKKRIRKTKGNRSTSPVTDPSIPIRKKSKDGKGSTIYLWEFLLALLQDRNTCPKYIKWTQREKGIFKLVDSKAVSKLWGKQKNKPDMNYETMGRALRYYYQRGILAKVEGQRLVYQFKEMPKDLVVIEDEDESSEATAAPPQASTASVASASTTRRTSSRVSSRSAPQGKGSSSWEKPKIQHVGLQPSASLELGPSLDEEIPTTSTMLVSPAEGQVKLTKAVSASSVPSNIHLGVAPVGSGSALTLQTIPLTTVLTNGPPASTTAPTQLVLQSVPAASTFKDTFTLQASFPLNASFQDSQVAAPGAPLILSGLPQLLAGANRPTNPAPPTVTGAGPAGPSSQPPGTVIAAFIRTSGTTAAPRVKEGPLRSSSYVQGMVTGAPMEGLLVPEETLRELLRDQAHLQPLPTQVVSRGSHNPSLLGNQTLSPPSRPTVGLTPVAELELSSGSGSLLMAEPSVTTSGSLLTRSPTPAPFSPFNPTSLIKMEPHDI
# Chain of HSF1 (Q00613 whole entry): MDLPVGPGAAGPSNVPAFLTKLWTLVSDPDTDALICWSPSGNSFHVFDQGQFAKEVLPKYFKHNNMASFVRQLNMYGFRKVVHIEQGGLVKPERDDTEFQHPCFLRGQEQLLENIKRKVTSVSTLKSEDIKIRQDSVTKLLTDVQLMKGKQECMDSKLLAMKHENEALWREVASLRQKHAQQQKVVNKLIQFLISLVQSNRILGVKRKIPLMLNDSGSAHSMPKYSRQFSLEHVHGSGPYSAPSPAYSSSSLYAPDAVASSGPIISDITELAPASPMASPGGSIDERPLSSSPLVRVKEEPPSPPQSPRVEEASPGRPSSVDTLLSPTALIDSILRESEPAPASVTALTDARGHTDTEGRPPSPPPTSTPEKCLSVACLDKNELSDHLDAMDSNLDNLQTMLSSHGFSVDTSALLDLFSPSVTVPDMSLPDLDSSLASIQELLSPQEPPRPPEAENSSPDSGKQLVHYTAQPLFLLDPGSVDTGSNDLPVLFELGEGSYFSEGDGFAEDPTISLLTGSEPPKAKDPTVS
# Chain of SPIB (Q01892 whole entry): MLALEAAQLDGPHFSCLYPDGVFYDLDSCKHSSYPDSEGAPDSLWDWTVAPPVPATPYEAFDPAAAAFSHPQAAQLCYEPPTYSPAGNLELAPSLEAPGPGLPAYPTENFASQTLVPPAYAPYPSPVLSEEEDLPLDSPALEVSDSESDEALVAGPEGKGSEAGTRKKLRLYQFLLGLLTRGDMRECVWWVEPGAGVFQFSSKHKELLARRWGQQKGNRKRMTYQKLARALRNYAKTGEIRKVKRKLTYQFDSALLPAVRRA
# Chain of ELF1 (P32519 whole entry): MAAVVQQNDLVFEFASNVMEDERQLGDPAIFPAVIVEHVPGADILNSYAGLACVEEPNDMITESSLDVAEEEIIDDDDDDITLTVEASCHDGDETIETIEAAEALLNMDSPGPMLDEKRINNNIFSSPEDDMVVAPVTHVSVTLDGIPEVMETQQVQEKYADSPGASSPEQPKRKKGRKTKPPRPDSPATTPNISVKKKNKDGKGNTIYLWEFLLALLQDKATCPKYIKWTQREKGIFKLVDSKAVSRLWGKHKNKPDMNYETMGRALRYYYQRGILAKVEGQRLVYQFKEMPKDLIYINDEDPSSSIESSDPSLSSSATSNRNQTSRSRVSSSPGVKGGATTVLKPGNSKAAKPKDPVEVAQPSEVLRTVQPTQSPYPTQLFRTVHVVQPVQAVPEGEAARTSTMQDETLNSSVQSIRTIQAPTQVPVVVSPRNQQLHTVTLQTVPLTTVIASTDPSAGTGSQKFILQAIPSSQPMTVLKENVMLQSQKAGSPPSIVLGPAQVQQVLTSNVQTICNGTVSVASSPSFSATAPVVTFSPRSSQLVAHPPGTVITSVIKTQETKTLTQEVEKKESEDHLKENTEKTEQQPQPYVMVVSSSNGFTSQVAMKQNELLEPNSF
# Chain of ETV1 (P50549 whole entry): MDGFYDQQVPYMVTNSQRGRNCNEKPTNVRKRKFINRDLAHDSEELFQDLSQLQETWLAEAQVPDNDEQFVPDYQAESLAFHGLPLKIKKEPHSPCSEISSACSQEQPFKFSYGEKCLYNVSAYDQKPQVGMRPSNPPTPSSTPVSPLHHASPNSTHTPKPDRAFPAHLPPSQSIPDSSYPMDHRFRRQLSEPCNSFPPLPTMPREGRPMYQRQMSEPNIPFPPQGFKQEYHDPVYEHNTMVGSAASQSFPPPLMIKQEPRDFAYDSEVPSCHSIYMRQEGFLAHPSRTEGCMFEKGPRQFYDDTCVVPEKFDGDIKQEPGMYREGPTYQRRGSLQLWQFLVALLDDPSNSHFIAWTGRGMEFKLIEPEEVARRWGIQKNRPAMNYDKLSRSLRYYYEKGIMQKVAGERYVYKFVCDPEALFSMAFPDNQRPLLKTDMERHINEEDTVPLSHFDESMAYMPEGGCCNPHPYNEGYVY
sequence,measurement,setting,value
TAACGA,binding signal,FLI1,"1.09 fold enrichment (6-mer frequency, TF over GST control)"
same,binding signal,ELK1,"1.04 fold enrichment (6-mer frequency, TF over GST control)"
same,binding signal,GABPA,"1.07 fold enrichment (6-mer frequency, TF over GST control)"
same,binding signal,ERG,"1.08 fold enrichment (6-mer frequency, TF over GST control)"
same,binding signal,ELF1,"1.03 fold enrichment (6-mer frequency, TF over GST control)"
same,binding signal,SPI1,"1.06 fold enrichment (6-mer frequency, TF over GST control)"
same,binding signal,SPIB,"1.1 fold enrichment (6-mer frequency, TF over GST control)"
same,binding signal,ELK3,"1.03 fold enrichment (6-mer frequency, TF over GST control)"
same,binding signal,FEV,"1.08 fold enrichment (6-mer frequency, TF over GST control)"
same,binding signal,ETV5,"1.06 fold enrichment (6-mer frequency, TF over GST control)"
same,binding signal,HSF1,"1.23 fold enrichment (6-mer frequency, TF over GST control)"
same,binding signal,SPIC,"1.1 fold enrichment (6-mer frequency, TF over GST control)"
same,binding signal,ELF4,"1.12 fold enrichment (6-mer frequency, TF over GST control)"
same,binding signal,ELK4,"1.09 fold enrichment (6-mer frequency, TF over GST control)"
same,binding signal,ETV2,"1.04 fold enrichment (6-mer frequency, TF over GST control)"
same,binding signal,ELF3,"1.02 fold enrichment (6-mer frequency, TF over GST control)"
same,binding signal,CRX,"1.57 fold enrichment (6-mer frequency, TF over GST control)"
same,binding signal,ETV1,"1.08 fold enrichment (6-mer frequency, TF over GST control)"
